The source made the active and inactive calls.

The nature of assay [1]: optical density shifts of acrAB sulA E. coli – strain DRC41, OD650, 48 h, E. coli filamentation inducer project, primary screen (AID 1152).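 Further: E. coli MC1000 strain DRC41 lacking acrAB efflux pump and sulA.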 Particulars: higher = more signal, called active from +8 up or from −8 down.
Assay [2] can be described thus: probe aLefty1 binding on compound microarray – biochemical, small-molecule microarray, 635/667 nm fluorescence, primary screen (AID 1153).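 Further: score merges spot fluorescence with signal-to-noise ratio from the scanned slide images.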 To be noted: higher = more signal.
A short description of assay [3]: plasmodial surface anion channel blockers, osmotic lysis – cell-based, P. falciparum Indochina, OD700, 1 h, primary screen (AID 1154). To be noted: P. falciparum Indochina infected RBC osmotic lysis, higher = more signal, called active from +8 up or from −8 down.
Assay [4] can be described thus: plasmodial surface anion channel blockers, osmotic lysis – cell-based, P. falciparum Indochina, OD700, 2 h, primary screen (AID 1155).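 Further: lysis reports solute entry through the parasite surface anion channel PSAC.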 To be noted: P. falciparum Indochina infected erythrocytes, higher = more signal, called active from +8 up or from −8 down.
Assay [5] can be described thus: changes in parasitized red cell lysis, either direction – P. falciparum Indochina, OD700, 3 h, PSAC antagonist project, primary screen (AID 1156). Particulars: P. falciparum-infected erythrocytes, osmotic lysis, higher = more signal, called active from +8 up or from −8 down.
Assay [6] can be described thus: plasmodial surface anion channel blockers, osmotic lysis – cell-based, P. falciparum Indochina, OD700, 18 h, primary screen (AID 1157). To be noted: P. falciparum Indochina infected erythrocytes, osmotic lysis OD700, 18 h; higher = more signal, called active from +8 up or from −8 down.
Assay [7] is described as follows: S6 kinase pathway phospho-S6 level changes – cell-based, A549, cytoblot, luminescence, serum-stimulated, primary screen (AID 1158).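 Further: serum-stimulated A549 lung adenocarcinoma cells; signal is phosphorylated S6 detected by cytoblot immunostaining with HRP secondary.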 To be noted: 5 h, higher = more signal.
In assay [8] the target is NADPH oxidase 2 (Homo sapiens) (UniProt P04839). Kind of assay: compounds shifting NOX2 Amplex Red fluorescence – cell-based, HEK293-NOX2, PMA-stimulated, NOX inhibitor project, primary screen (AID 1159). Further: test concentration not given here. Particulars: 45 min, higher = more signal, called active from +8 up or from −8 down.
In assay [9] the target is NADPH oxidase 4 (Homo sapiens) (UniProt Q9NPH5). Put plainly: compounds shifting NOX4 Amplex Red fluorescence – cell-based, HEK293-NOX4, tetracycline-induced, NOX inhibitor project, primary screen (AID 1160). To be noted: HEK293-NOX4, Amplex Red H2O2 fluorescence, 45 min; higher = more signal, called active from +8 up or from −8 down.
Assay [10] concerns the target NADPH oxidase 5 (Homo sapiens) (UniProt Q96PH1). Kind of assay: compounds shifting NOX5 Amplex Red fluorescence – cell-based, HEK293-NOX5, NOX inhibitor project, primary screen (AID 1161). To be noted: HEK293-NOX5, ionomycin, 45 min, higher = more signal.
The nature of assay [11]: compound effects on lung adenocarcinoma cell viability – A549, calcein-AM fluorescence, 48 h, basal, profiling panel (AID 1162). Further: test concentration not given here. To be noted: higher = more signal.
A short description of assay [12]: compound effects on differentiated 3T3-L1 adipocyte viability – cell-based, 3T3-L1 adipocytes, calcein-AM fluorescence, 48 h, basal, profiling panel (AID 1163). Further: test concentration not given here. To be noted: 3T3-L1 adipocytes viability, higher = more signal.
Assay [13] is described as follows: compound effects on hepatocellular carcinoma cell viability – HepG2, calcein-AM fluorescence, 48 h, basal, profiling panel (AID 1164). Further: test concentration not given here. To be noted: higher = more signal.
Assay [14] in a line: compound effects on multiple myeloma cell viability – MM1S, calcein-AM fluorescence, 48 h, basal, profiling panel (AID 1165).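 Further: viability of MM1S multiple myeloma cells under basal unstimulated conditions; test concentration not given here.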 Particulars: higher = more signal.
Assay [15] is described as follows: calcein-AM signal in unstimulated myeloma cells – cell-based, calcein-AM fluorescence, 48 h, PK04 Diversity Set, profiling panel (AID 1166).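 Further: cells grown under basal conditions without added stimulus; test concentration not given here.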 Particulars: RPMI8226 myeloma viability, higher = more signal.
A short description of assay [16]: JC-1 mitochondrial signal, unstimulated HepG2 cells – cell-based, JC-1 fluorescence, 24 h, 100 nL compound, profiling panel (AID 1167). Further: test concentration not given here. Particulars: HepG2 mitochondrial potential, higher = more signal.
Assay [17] is described as follows: JC-1 mitochondrial signal, unstimulated adipocytes – cell-based, JC-1 fluorescence, 3T3-L1 adipocytes, 24 h, 100 nL compound, profiling panel (AID 1168). Further: test concentration not given here. Particulars: JC-1 mitochondrial fluorescence, higher = more signal, called active from +8 up or from −8 down.
Assay [18] in a line: JC-1 mitochondrial signal, unstimulated myeloma cells – cell-based, JC-1 fluorescence, RPMI8226, 24 h, 100 nL compound, profiling panel (AID 1169). Further: test concentration not given here. To be noted: JC-1 mitochondrial potential fluorescence, higher = more signal.
Assay [19] in a line: JC-1 mitochondrial signal, unstimulated MM1S myeloma – cell-based, JC-1 fluorescence, 24 h, 100 nL compound, profiling panel (AID 1170). Further: test concentration not given here. To be noted: MM1S mitochondrial potential, higher = more signal.
Assay [20] in a line: resazurin metabolic signal in A549 cells – cell-based, resazurin fluorescence, 24 h, PK04 Diversity Set, profiling panel (AID 1171). Further: test concentration not given here. To be noted: A549 viability, higher = more signal, called active from +8 up or from −8 down. In general terms: Resazurin is reduced to fluorescent resorufin, in cell work by metabolically active cells.

NADPH oxidase 4 (Homo sapiens), sequence (Q9NPH5 whole entry, looked up): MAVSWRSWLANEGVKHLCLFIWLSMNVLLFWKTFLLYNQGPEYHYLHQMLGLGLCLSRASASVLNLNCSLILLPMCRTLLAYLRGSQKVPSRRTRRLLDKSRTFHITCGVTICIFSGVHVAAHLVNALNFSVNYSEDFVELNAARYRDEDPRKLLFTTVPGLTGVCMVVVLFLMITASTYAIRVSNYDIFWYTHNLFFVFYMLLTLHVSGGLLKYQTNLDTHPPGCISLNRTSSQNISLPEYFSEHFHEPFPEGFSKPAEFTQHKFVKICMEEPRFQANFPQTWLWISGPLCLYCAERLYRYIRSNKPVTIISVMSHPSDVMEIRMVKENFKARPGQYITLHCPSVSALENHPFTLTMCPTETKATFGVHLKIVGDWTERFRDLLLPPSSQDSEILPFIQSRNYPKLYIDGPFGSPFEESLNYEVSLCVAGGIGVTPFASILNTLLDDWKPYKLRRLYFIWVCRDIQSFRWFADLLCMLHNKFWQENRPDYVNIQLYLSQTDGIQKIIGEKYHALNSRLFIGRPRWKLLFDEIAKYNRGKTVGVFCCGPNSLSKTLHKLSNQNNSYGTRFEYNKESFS
NADPH oxidase 5 (Homo sapiens), sequence (Q96PH1 whole entry, looked up): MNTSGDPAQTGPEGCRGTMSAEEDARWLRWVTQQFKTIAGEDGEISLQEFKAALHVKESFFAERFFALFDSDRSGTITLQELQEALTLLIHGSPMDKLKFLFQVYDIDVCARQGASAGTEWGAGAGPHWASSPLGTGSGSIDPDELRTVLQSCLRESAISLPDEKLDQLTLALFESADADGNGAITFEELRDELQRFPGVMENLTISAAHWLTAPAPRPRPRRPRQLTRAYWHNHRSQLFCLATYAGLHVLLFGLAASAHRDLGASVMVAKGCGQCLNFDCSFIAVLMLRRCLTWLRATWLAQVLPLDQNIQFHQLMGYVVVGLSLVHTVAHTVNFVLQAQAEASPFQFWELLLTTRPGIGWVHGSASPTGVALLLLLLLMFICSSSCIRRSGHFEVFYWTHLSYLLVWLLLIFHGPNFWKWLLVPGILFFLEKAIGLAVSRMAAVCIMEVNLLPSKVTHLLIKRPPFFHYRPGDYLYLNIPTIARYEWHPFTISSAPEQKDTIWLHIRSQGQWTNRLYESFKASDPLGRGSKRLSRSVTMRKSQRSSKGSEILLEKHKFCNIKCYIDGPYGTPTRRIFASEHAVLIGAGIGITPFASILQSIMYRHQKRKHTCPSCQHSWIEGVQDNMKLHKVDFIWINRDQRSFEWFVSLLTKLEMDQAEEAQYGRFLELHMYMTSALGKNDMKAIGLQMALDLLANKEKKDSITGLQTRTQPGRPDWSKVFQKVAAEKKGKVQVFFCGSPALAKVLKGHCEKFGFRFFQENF
NADPH oxidase 2 (Homo sapiens), sequence (P04839 whole entry, looked up): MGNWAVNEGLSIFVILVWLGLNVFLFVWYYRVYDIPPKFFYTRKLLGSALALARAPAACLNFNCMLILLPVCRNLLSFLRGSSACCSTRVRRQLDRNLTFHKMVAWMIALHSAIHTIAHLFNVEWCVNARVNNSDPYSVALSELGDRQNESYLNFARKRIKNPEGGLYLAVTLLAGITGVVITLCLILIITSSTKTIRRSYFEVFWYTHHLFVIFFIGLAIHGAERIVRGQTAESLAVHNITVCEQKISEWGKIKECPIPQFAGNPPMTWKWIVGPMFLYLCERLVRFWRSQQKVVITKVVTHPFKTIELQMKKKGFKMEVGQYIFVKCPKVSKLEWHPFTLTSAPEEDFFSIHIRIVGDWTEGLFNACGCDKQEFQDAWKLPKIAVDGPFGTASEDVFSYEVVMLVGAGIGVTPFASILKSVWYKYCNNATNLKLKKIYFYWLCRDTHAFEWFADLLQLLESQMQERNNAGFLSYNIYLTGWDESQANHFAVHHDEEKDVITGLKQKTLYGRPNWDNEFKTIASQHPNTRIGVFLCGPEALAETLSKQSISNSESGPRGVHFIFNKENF

Regarding `CC1CC/C=C\[C@H]2OC34C=CCN(C(C)(C)C)C(=O)[C@H]3N(CCCCCO)C(=O)[C@@H]4C2C(=O)O1` (stereo not given in full), the z-score was -0.121 (inactive) in assay [1]; 0.204 (inactive) in assay [3]; 0.437 (inactive) in assay [4]; -0.136 (inactive) in assay [5]; 0.21 (inactive) in assay [6]; -0.333 in [7]. Also, the z-score in assay [8] is 0.673 (inactive); in assay [9], -0.225 (inactive); in assay [10] it was 1.3; in assay [11] it was 0.0683; in assay [12] it was 0.525; in [13], 0.0474. The z-score was 0.719 in assay [14]; -0.561 in assay [15]; -0.589 in assay [16]; -0.226 (inactive) in assay [17]; 0.592 in assay [18]; -0.203 in assay [19]. Besides, in assay [20], the z-score was -0.146 (inactive). Moreover, the composite z-score in [2] was -0.0984.

With `Cc1ccc(S[C@]2(C(=O)NC(C)C)CC(=O)N(Cc3cc(C(F)(F)F)cc(C(F)(F)F)c3)[C@@H]2c2ccc(CO)cc2)cc1`, the z-score in [1] is -0.16 (inactive); in [3], 2.96 (inactive); in assay [4], 0.812 (inactive); in assay [5], 0.497 (inactive); in [6] it was 0.672 (inactive); in assay [7] it was -0.768. Also, the z-score in [8] is -0.00496 (inactive); in [9], -0.242 (inactive); in [10] it was 0.128; in assay [11] it was 0.15; in [12] it was -0.312; in [13], -0.286. The z-score in assay [14] is 0.395; in assay [15], 0.392; in assay [16], -0.387; in [17], -0.5 (inactive); in assay [18], -0.555; in assay [19] it was -0.129. In assay [20], the z-score was 0.271 (inactive). This molecule also returned a composite z-score in assay [2] of -0.0252.

In the case of `[N-]=[N+]=Nc1ccccc1C[C@@]1(C(N)=O)N=C(c2ccc(OCCCO)cc2)O[C@@H]1c1ccccc1N=[N+]=[N-]`, the z-score in [1] was 0.587 (inactive); in [3], 30.4 (active); in assay [4] it was 25.3 (active); in assay [5], 2.63 (inactive); in [6] it was 1.35 (inactive); in assay [7], 2.05. The z-score in assay [8] was -0.0581 (inactive); in assay [9] it was -1.11 (inactive); in [10], -1.55; in [11], -1.53; in assay [12], 1.08; in [13] it was -0.727. For the same molecule, the z-score in [14] is -1.68; in [15], -4.08; in assay [16], -1.11; in [17], -1.35 (inactive); in assay [18], -1.23; in assay [19], -0.169. Besides, in assay [20], the z-score was -0.385 (inactive). In assay [2], this molecule showed a composite z-score of 0.0211.

Take `CCCC1(C(=O)OC)C=C2C(=C(C)C(=O)C2C)CN1` (stereo not given): the z-score in [1] is -1.8 (inactive); in assay [3] it was -0.0775 (inactive); in assay [4], -0.0273 (inactive); in assay [5], -0.0148 (inactive); in [6], 0.274 (inactive); in assay [7], -0.386. Also, the z-score in [8] was 0.43 (inactive); in assay [9], -1.28 (inactive); in assay [10], -2.88; in assay [11] it was -1.48; in assay [12], -1.07; in assay [13] it was -0.806. Also, the z-score was -0.44 in [14]; -1.03 in assay [15]; -1.96 in assay [16]; -1.16 (inactive) in assay [17]; -0.0212 in assay [18]; -0.974 in assay [19]. In addition, in assay [20], the z-score was -0.727 (inactive). The molecule further showed a composite z-score in assay [2] of 0.193.

Take `O=C(c1ccccc1)N1C(=O)[C@]2(Cc3ccccc31)N=C(c1ccc(OCCCO)cc1)O[C@@H]2c1ccccc1`: the z-score in assay [1] was -0.857 (inactive); in [3], 21.9 (active); in assay [4], 8.53 (active); in assay [5] it was 0.0521 (inactive); in assay [6] it was 1.35 (inactive); in assay [7], -0.203. The z-score in assay [8] was 0.491 (inactive); in [9], -0.703 (inactive); in [10], -1.77; in assay [11], -1.84; in [12], 0.736; in [13], -2.44. Moreover, the z-score in assay [14] is -3.55; in [15] it was -4.35; in assay [16] it was -2.26; in assay [17] it was -0.0262 (inactive); in [18], -1.18; in assay [19] it was -2.17. The z-score in assay [20] was -2.83 (inactive). In assay [2], the composite z-score was determined as 0.297.
